# The entries come from a sample that favours hits as a whole.
# Sa helicase inh: blocks Staphylococcus aureus DNA helicase | purified S. aureus helicase, fluorescence unwinding assay | inhibition, % (no concentration beside the values) | hit rate 0.05% among 120,000 | AID 485395; in the data active = inhibition above about 25%, passing the limit was not always enough;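 also: 0% = mean of negative control wells and 100% = mean of positive control wells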
# Sa growth inh: inhibitors of Staphylococcus aureus growth at 42 °C. hit rate 0.53% among 170,000. relative growth, % (test concentration not listed). S. aureus RN4220 growth, OD600, 20 h; stronger effect = lower value;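 active = relative growth at most 50% at the other temperature and 20+ points below 30 °C, or under 10% at both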
# * = called active by the depositor; . = no result given.
SMILES,Sa helicase inh,Sa growth inh
Cc1sc2nc(CC#N)[nH]c(=O)c2c1C,-42,91
Cc1cccc2nc(-c3ccccn3)c(Nc3ccc(F)cc3)n12,.,1.2*
CCOc1cc(/C=C2/SC(=S)N(C(CC)C(=O)O)C2=O)ccc1O (stereo not drawn),-2,80
CC1c2ccsc2CCN1C(=S)NC(=O)c1cccs1 (stereo not drawn),.,-0.4*
COC(=O)c1c(O)c2ccccc2oc1=O,.,102
Cc1cccc2sc(NC(=O)c3ccccc3)nc12,-20,.
Cc1cc(C(C)(C)CC(C)(C)C)ccc1OCCOCC[N+](C)(C)Cc1ccccc1,.,0.9*
COc1ccc2cc(CN(CC(N)=O)C(C)C)c(Cl)nc2c1,-4,92
Cc1ccc(-n2c(=O)oc3ccc(Cl)cc3c2=O)cc1,18,68
CC(C)(C)c1cc(C(c2ccc(O)cc2)N2CCOCC2)cc(C(C)(C)C)c1O (stereo not drawn),15,-1.3*
Cc1[nH]nc(-c2ccc(O)c(C)c2O)c1Oc1ccccc1,-11,89
O=C(Cn1c2ccccc2c2cn[nH]c(=O)c21)NCc1ccccc1,12,113
O=C(Cn1c(=O)cnc2ccccc21)N1CCN(c2ccccc2)CC1,0,86
CCc1ccccc1NC(=O)CN1CCN(C(=O)CCS(=O)(=O)c2ccc(C)cc2)CC1,16,95
CCCSc1ncc(Cl)c(C(=O)Nc2ccc(S(=O)(=O)N(C)c3ccccc3)cc2)n1,.,105
CCC(=O)Nc1nnc(-c2ccc3c(c2)CCCC3)o1,-4,-0.4*
CCOC(=O)C1(C(=O)OCC)CCC1,0,107
O=S(=O)(c1cccc2ccccc12)N1CCCCC1,9,107
CCCCn1c(=N)n(CCO)c2ccccc21,-7,88
COCCNC(=O)c1c[nH]n2c(=O)c(Cc3ccc(Cl)cc3)c(C)nc12,14,79
CCN(CC)C(=O)c1sc(NC(=S)N(C)Cc2cn(CC)nc2C)c(C(=O)OC)c1C,4,0.8*
Clc1cc2c(c3ncccc13)OCN(CCC1=CCCCC1)C2,11,0.1*
CCN(CC)CCCOc1c(C)cc(Cl)cc1Cl,10,111
Cc1c(C)[n+]([O-])c2ccc3c(non3O)c12,9,1.9*
O=C(CC(=O)c1ccccc1O)c1ccc(Cl)cc1,-2,1.1*
SMILES,Sa helicase inh,Sa growth inh
Cc1nc2c(C(=O)NCCc3ccc(Cl)cc3)c[nH]n2c(=O)c1Cc1ccc(Cl)cc1,.,1.2*
COc1cccc(Cn2nnc3c(=O)[nH]c(C4CCN(C(=O)c5ccccc5)CC4)nc32)c1,8,0.8*
Cc1ccc(-n2sc3ccccc3c2=O)cc1,2,1.1*
Cc1ccc(CS(=O)(=O)c2ncc(Cl)c(C(=O)Nc3nc4ccc(C)cc4s3)n2)cc1,.,92
COC(=O)c1ccc(-n2c(C)cc(C(=O)CN3C(=O)CN(C)C3=O)c2C)cc1,20,84
c1ccc(-c2csc3ncnc(NCCCn4ccnc4)c23)cc1,.,81
Nc1nc2ccccc2n1CCCOc1ccc(F)cc1,-19,87
Cc1ccc(CSc2ncnc3c2nnn3Cc2ccccc2)cc1,5,90
CCN1C(C(=O)c2ccccc2)=C(OC(=O)c2ccc(Cl)cc2)c2ccccc2S1(=O)=O,.,53
NC(=O)COC(=O)c1cc2ccccc2cc1O,7,90
CCC(CC)NC(=O)CSc1nnc(Cc2ccccc2)o1,1,92
N#Cc1c(N)[nH]c(=S)c(C(N)=O)c1-c1cccc(Br)c1,16,0.3*
CCOC(=O)c1ccc(Nc2scc(C)[n+]2C)cc1,.,103
S=c1n(CN2CCCC2)nc2sc3ccccc3n12,0,39*
CC(=O)N1CCc2cc(S(=O)(=O)CCC(=O)N3CCc4ccccc43)ccc21,7,101
O=C(/C=C/C=C/c1ccccc1)c1ccncc1,0,1.0*
CC(=O)Nc1ccc2c(c1)OCO2,16,138
O=C(CC(=O)c1c(F)cccc1F)c1ccccc1O,.,123
C/C(=N\OC(=O)c1ccc(C(F)(F)F)cc1)c1ccc[nH]1,6,-0.3*
Cc1[nH]n(-c2cccc(Cl)c2)c(=O)c1C1CC(=O)N(c2ccccc2)C1=O (stereo not drawn),-7,99
CN(C)c1ccc(C(=C2C=CC(=[N+](C)C)C=C2)c2ccc(N(C)C)cc2)cc1,.,171
Cc1ccc(OCCCn2ccnc2)cc1,10,102
CC[C@@H]1OC(=O)C[C@@H](O)[C@H](C)[C@@H](O[C@@H]2O[C@H](C)[C@@H](O)[C@H](N(C)C)[C@H]2O)[C@@H](CCN2C[C@H](C)C[C@H](C)C2)C[C@@H](C)C(=O)/C=C/C(C)=C\[C@@H]1CO[C@@H]1O[C@H](C)[C@@H](O)[C@@H](OC)[C@H]1OC,.,0.5*
Cc1ccc(C(CNC(=O)c2ccccc2)N2CCN(C)CC2)cc1 (stereo not drawn),13,101
N#CC(C#N)=NNc1ccccc1C(N)=O,21,-0.5*
SMILES,Sa helicase inh,Sa growth inh
COc1cc(OC)c(NC(C)C(=O)N(C)C2CCCCC2)cc1Cl (stereo not drawn),2,97
CC(=O)/C=C(\O)c1ccc(Cl)cc1,12,84
O=C(c1ccc(=O)[nH]c1)N1CCSC1=NCc1ccccc1,16,94
O=c1cc(C(F)(F)F)[nH]c2c(Br)cccc12,-18,3.1*
Cc1ccccc1Cn1nnc2c(=O)[nH]c(C3CCN(C(=O)c4ccccc4Cl)CC3)nc21,.,12
O=C(c1ccco1)N1CCN(C(=O)c2sc3ccccc3c2Cl)CC1,.,91
OC(CNCc1ccccc1)Cn1c2ccc(Cl)cc2c2cc(Cl)ccc21 (stereo not drawn),-2,-0.9*
C/C(=N\OC(=O)c1ccccc1)c1cc(-c2ccccc2)no1,3,101
COc1cc(C(F)(F)F)nc2c(I)c(C(C)(C)C)nn12,-14,100
NC(=O)C1CCCCN1C(=S)Nc1cccc(C(F)(F)F)c1 (stereo not drawn),-1,.
COc1ccc(/C=C(\C#N)c2cccs2)cc1,-12,47*
NC(=O)N/N=C1\CCCC1c1ccccn1 (stereo not drawn),-12,104
Cc1ccc(OCCNC(=O)Cc2ccsc2)cc1,-14,95
FC(F)(F)c1cccc2c1[nH]c1nc3ccccc3nc12,1,106
O=C(CCc1nc(-c2cccs2)no1)Nc1cccc(C(=O)NC2CC2)c1,-4,76
O=C(O)Cn1ccccc1=O,7,44*
O=C(C1CCN(S(=O)(=O)c2cc(C(F)(F)F)ccc2Cl)CC1)N1CCN(C(=O)C2CCCO2)CC1 (stereo not drawn),8,112
NC(=O)CN1CCC(N2CCCCC2)CC1,-4,82
COC(=O)c1cccc(C(=O)OC)c1,-15,78
CCCNC(=O)c1ccccc1NC(=O)C(C)Oc1ccc(Cl)cc1 (stereo not drawn),-5,94
N[C@@H](C(=O)N[C@@H]1C(=O)N2C(C(=O)O)=C(Cl)CS[C@H]12)c1ccccc1,.,-0.9*
O=C(CO/N=C/c1ccccc1OC(F)F)N1CCN(c2ccccc2)CC1,1,103
COc1ccc(-c2ccc(Nc3ccc(C(=O)N4CCCCCC4)cc3)nn2)cc1,10,98
CCC(=O)Nc1nc2c(s1)CSc1ccccc1-2,26,6.6*
Oc1cccc2ccc(Nc3ccccn3)nc12,11,77
O=C(CCC(=O)N1CC2CCCN2c2ccccc21)NCc1ccco1 (stereo not drawn),-6,97

# High-throughput results as filed in PubChem BioAssay.
